Source: PubChem BioAssay
LmPK inhibitor – LmPK (Leishmania mexicana) enzyme inhibition | Q27686 | purified LmPK, Kinase-Glo ATP luminescence, 1 h | Potency, µM (doses to about 57.5 µM), for inactives: at the highest dose activity change, negative = inhibition, hits mostly inhibitors | 290,000 tested, 0.37% active | AID 1721; further: potency means the concentration at half of the fitted maximal effect; on the % scale 0 is the no-effect control and ±100 the full control effect
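Purified LmPK (0.1 nM) with 0.5 mM PEP and 0.1 mM ADP in imidazole buffer pH 7.2 with MgCl2/KCl, 1 h at room temperature. ATP formed was read by luciferase luminescence and normalized to no-enzyme and uninhibited controls.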
CHX counter – counter-screen hit for Shiga toxin inhibitors, cycloheximide; cell reporter, cycloheximide protein synthesis inhibition counterscreen; max response, %; 300,000 tested, 12% active; AID 2314; in the data active means max response mostly above about 13%, no sharp cut-off; inactive means mostly below about 14%; further: read at 38.3 µM for the half of the compounds with a filed dose; 0% is about no effect
Shiga inhibitor – Shiga toxin inhibition; inhibition, % at 38.7 µM; Vero cells, Shiga toxin protein synthesis inhibition reporter; 290,000 tested, 9.2% active; in the data active means inhibition mostly above about 28%, no sharp cut-off; inactive means mostly below about 43%; further: 0% is about no effect
NS1 inh – blocks influenza NS1 protein function | Potency, µM (highest dose often 46.1 µM), without a hit: top-dose activity, positive = more growth | 270,000 tested, 0.4% active | AID 2326; calls by dose curve; further: potency means the concentration at half of the fitted maximal effect; actives are rising curves; nearly all actives have a fitted effect of over 50% in size
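Growth recovery, yeast-based: influenza A NS1 expressed in S. cerevisiae causes slow growth, and suppressors are detected by OD600. The parent strain without NS1 is used as positive control.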
Giardia FBPA inh – inhibitors of Giardia lamblia fructose-1,6-bisphosphate aldolase. A8B2U2. 290,000 tested, 0.71% active. purified Giardia FBPA. Potency, µM (series often up to 59.6 µM), without a hit: top-dose activity, negative = inhibition, actives largely listed as inhibitors; further: potency means the concentration at half of the fitted maximal effect; on the % scale 0 is the no-effect control and ±100 the full control effect; nearly all actives have a fitted effect of over 55% in size
Target sequence (A8B2U2 whole entry, looked up): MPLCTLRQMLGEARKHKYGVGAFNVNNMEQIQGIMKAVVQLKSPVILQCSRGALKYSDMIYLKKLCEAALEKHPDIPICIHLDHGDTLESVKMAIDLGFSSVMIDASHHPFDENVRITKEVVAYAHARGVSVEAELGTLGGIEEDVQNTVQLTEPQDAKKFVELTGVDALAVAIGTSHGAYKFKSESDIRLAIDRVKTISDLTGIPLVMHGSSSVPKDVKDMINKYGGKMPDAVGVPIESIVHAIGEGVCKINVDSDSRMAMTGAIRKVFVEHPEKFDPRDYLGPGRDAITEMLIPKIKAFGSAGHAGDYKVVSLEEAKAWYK
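40 nM FBPA preincubated 10 min at RT with compound (up to 57.5 uM final), then substrate plus GAPDH/TPI/NAD/arsenate coupling and diaphorase/resazurin added. Fluorescence read after 20 min at RT, 525/598 nm.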
Numbers without * were called inactive. In the library only some 14% were active in any assay of this set; here they are far more common. Unless noted, the call rests on the fitted dose curve; in most records, active means well fitted curve in the direction sought with a large enough effect; inconclusive means small, poorly fitted or top-dose-only effect, or another doubt; inactive means no such curve, though single readings can be large; an effect the other way counts as inactive or inconclusive.

CC(=O)Nc1ccc(-c2csc(NNC(=O)c3ccc(C)cc3)n2)cc1 was read as LmPK inhibitor 1%, CHX counter 11, Shiga inhibitor 7, NS1 inh 6% and Giardia FBPA inh 8%.
Screening O=C(NC1CCN(c2ncccn2)CC1)c1c(F)cccc1F returned LmPK inhibitor 0%, CHX counter -8, Shiga inhibitor -6, NS1 inh -4% and Giardia FBPA inh 13%.
For O=C(CS(=O)(=O)Cc1ccccc1)N1CCN(c2ccccc2F)CC1 the results were LmPK inhibitor 3%, CHX counter 14, Shiga inhibitor 22, NS1 inh -3% and Giardia FBPA inh 0%.
For NNC(=O)c1cc(Cl)ccc1Cl the results were LmPK inhibitor -2%, CHX counter 7, Shiga inhibitor -10, NS1 inh 12% and Giardia FBPA inh 1%.
For C[C@H]([C@H](O)c1ccccc1)N(C)C(=O)CN the results were LmPK inhibitor -1%, CHX counter -1, Shiga inhibitor -4, NS1 inh 2% and Giardia FBPA inh 7%.
`CCn1nccc1C(=O)Nc1ccc(C(=O)OC(C)C)cc1` gave LmPK inhibitor -2%, CHX counter 24*, NS1 inh -21% and Giardia FBPA inh 9%.
`N#C/C(=N/Nc1ccc(OC(F)(F)F)cc1)C(N)=S` gave LmPK inhibitor -5%, CHX counter 57*, Shiga inhibitor 75*, NS1 inh -78% and Giardia FBPA inh 0%.
`CCc1nnc(NS(=O)(=O)c2ccc(N/C=C\C(=O)c3ccc(F)cc3)cc2)s1` gave LmPK inhibitor 0%, CHX counter 47*, Shiga inhibitor 66*, NS1 inh 7% and Giardia FBPA inh 11%.
Screening C=CC(=O)N1C(=O)c2ccccc2S1(=O)=O returned Giardia FBPA inh -1%.
Screening CCC1CCCCN1CCCNC(=O)c1ccc(CS(=O)(=O)c2ccccc2C)o1 (stereo not given) returned LmPK inhibitor -6%, CHX counter -4, Shiga inhibitor -4, NS1 inh 3% and Giardia FBPA inh 20%.
For COc1cccc(OCc2cc(C(=O)N3CCN(c4ccccc4O)CC3)no2)c1 the results were LmPK inhibitor -7%, CHX counter 50*, Shiga inhibitor 107* and NS1 inh -18%.
For CCCc1cc(C(=O)N(C2CCCCC2)C2CCCCC2)no1 the results were LmPK inhibitor -1%, CHX counter -1, Shiga inhibitor -5, NS1 inh -106% and Giardia FBPA inh 3%.
For COc1ccccc1NC(=O)CN1CCSc2ccccc21 the results were LmPK inhibitor 4%, CHX counter -1, Shiga inhibitor -12 and Giardia FBPA inh -25%.
Screening Clc1cccc(Nc2nc(-c3ccncc3)cs2)c1 returned LmPK inhibitor 9%, CHX counter 0, Shiga inhibitor -5, NS1 inh 2% and Giardia FBPA inh 2%.
O=C(CCC(=O)Nc1ccc(Cl)cc1)N/N=C/c1ccc2c(c1)OCO2 was read as LmPK inhibitor -7%, CHX counter -2, Shiga inhibitor -13 and NS1 inh -27%.
`CC(CCC#N)[N+](=O)[O-]` (stereo not given) gave Giardia FBPA inh 2%.
Cc1cc(C)c(C#N)c(SCC(O)COc2ccc(Br)cc2)n1 (stereo not given) was read as LmPK inhibitor -3%, CHX counter -5, Shiga inhibitor 8, NS1 inh -28% and Giardia FBPA inh -3%.
`COC(=O)/C(=N/Nc1ccc(C)cc1)N1CCCc2ccccc21` gave LmPK inhibitor -4%, CHX counter -2, Shiga inhibitor -10, NS1 inh -9% and Giardia FBPA inh inconclusive.
CC1CCN(S(=O)(=O)c2cccc(-c3cn4cc(Cl)ccc4n3)c2)CC1 was read as LmPK inhibitor 0%, CHX counter 12, Shiga inhibitor 53*, NS1 inh -26% and Giardia FBPA inh 1%.
`O=C(NC1=NCCS1)c1ccc(Cl)c(Cl)c1` gave LmPK inhibitor -7%, CHX counter 48*, Shiga inhibitor 68*, NS1 inh 2% and Giardia FBPA inh 3%.
For C/C=C/c1ccc(OC(C)[C@@H](O)c2ccc(O)c(OC)c2)c(OC)c1 (stereo not given in full) the results were Giardia FBPA inh -7%.
`COCCn1c(C)cc(C(=O)COC(=O)c2cc3c(s2)CCC3)c1C` gave LmPK inhibitor 6%, CHX counter 30*, Shiga inhibitor 95*, NS1 inh 2% and Giardia FBPA inh 6%.
For O=Cc1cn[nH]c1-c1ccccc1 the results were LmPK inhibitor 1%, CHX counter -3, Shiga inhibitor -10, NS1 inh -5% and Giardia FBPA inh -1%.
For CC1=NN(c2nc(-c3ccccc3)cs2)C(=O)C1N=Nc1ccccc1 (stereo not given) the results were LmPK inhibitor 2%, CHX counter 43*, Shiga inhibitor 53* and Giardia FBPA inh -5%.
Screening CCc1ccc(-c2cn(C3CCCCC3)c(=S)[nH]2)cc1 returned LmPK inhibitor 1%, CHX counter 18*, Shiga inhibitor 65 and Giardia FBPA inh -7%.
Cc1cccc(-c2cnn(-c3cccc([N+](=O)[O-])c3)c2N)c1 was read as LmPK inhibitor -4%, CHX counter 22*, Shiga inhibitor 36, NS1 inh -2% and Giardia FBPA inh -2%.
For CCN1CCN(/C=N/c2nc3c(s2)CCCC3)CC1 the results were LmPK inhibitor -2%, CHX counter 19*, Shiga inhibitor -19, NS1 inh -6% and Giardia FBPA inh -2%.
For CCCc1cc(C(=O)NCC(C)C)no1 the results were LmPK inhibitor 3%, CHX counter 33*, Shiga inhibitor 117*, NS1 inh 8% and Giardia FBPA inh -2%.
For O=C(/C=C/c1ccc(O)c(O)c1)c1ccc(O)cc1O the results were CHX counter 10*, Shiga inhibitor 35* and Giardia FBPA inh -12%.
For O=C(Cc1cccc(F)c1)Nc1ccc2c(c1)CCC2 the results were LmPK inhibitor 2%, CHX counter 18*, Shiga inhibitor 76*, NS1 inh -22% and Giardia FBPA inh 15%.
Screening COC(=O)C(C)N1C(=O)S/C(=C/c2cc(C)n(C(C)C)c2C)C1=O (stereo not given) returned LmPK inhibitor 1%, CHX counter 38*, Shiga inhibitor 106*, NS1 inh 7% and Giardia FBPA inh -4%.
